Measured values from PubChem BioAssay (EPA / NIEHS).
Activity calls are given as the source filed them. Rule for the calls: active = hit-call score of the fitted dose curve at least 0.9, where 1 is the maximum; inactive = score below 0.9.

Each molecule was assayed on Caspase-3 (Homo sapiens) (UniProt P42574) (assay: LTEA_HepaRG_CASP3: Life Technologies and Expression Analysis (LTEA) Assay for cysteine-aspartic acid protease (CASP3) using HepaRG (AID 2283477)). Details: mRNA level, 48 h; actives raise or lower the signal.
Protocol: LTEA_HepaRG is a cell based, multiplexed-readout assay that uses HepaRG, a human liver cell line, with measurements taken at 48 hours after chemical dosing on a 96-well plate.LTEA_HepaRG_CASP3 is one of 102 assay component(s) measured in the LTEA HepaRG cell culture assay. It is a marker of Cell proliferation, survival, death.Data from the assay component LTEA_HepaRG_CASP3 was analyzed into 1 endpoint. This assay endpoint, LTEA_HepaRG_CASP3, was analyzed with bidirectional fitting relative to DMSO as the negative control and baseline of activity. Using a type of inducible reporter, measures of mRNA induction for gain or loss-of-signal activity can be used to understand regulation of transcription factor activity. To generalize the intended target to other relatable targets, this assay endpoint is annotated to the protease intended target family, where the subfamily is cysteine protease.
A total of 1060 chemcials from the ToxCast library were tested in eight-point concentration-response experiments. Cell culture and cytotoxicity assays were conducted at Thermo Fisher Scientific's Custom Services facility (Madison, WI). A single lot of human HepaRG cells (Thermo Fisher Scientific, Frederick, MD) was used for the cell culture experiments. 96-well format collagen type I coated plates of human HepaRG cells were prepared using established methods. Briefly, cryopreserved HepaRG cells were thawed, plated at a density of approximately 100,000 cells/well in HepaRG Thaw, Plate, and General Purpose media (HPRG770, Thermo Fisher Scientific), and incubated for 48 hours. 0.5% DMSO was selected as vehicle control to balance the requisite need of DMSO in HepaRG cultures to maintain differentiation (for example, baseline metabolism, proportions of hepatocytes vs. cholangiocytes), while enabling further hepatic receptor pathway activation (for example, PXR and CAR) in response to chemical exposure. 48 hours after plating, the culture medium was replaced with HepaRG Serum-Free Incudtion Media. Cells were exposed to each test chemical in duplicate and maintained in CO2 incubators for another 48 hours. Chemical plates were thawed to room temperature and 200x concentrations of treatment groups were prepared. 8-point conentration-reponse curves were made with the highest exposure at 100 uM, followed by half-log dilutions, all in 0.5% DMSO. Each test plate contained variouse controls, induction positive controls (1mM phenobarbital), cytotoxicity positive controls ([…] aflatoxin B1), vehicle controls (0.5% DMSO), and total lysis controls (0.5% DMSO). Cell morphology images were taken using an Essen IncuCyte FLR automated microscope, with six 96-well plates imaged in about 24 minutes. Images were captured and exported and JPEG files. Spent culture media was transfered to black-well plates for the LDH assay, and remaining media was sorted at -80 C for later use. Cells were treated with RLT buffer and frozen until shipped for gene expression analysis. Total RNA was isolated from the cell suspension in 75 uL of Buffer RLT (Qiagen, Germantown, MD 20874) by Quintiles/Expression Analysis (Durham, NC) using a custom isolation procedure. Total RNA from each plate well was transferred to a preamplification plate. Fluidigm's 96.96 Dynamic ArrayTM (Fluidigm, Amsterdam, the Netherlands) technology was used for gene expression analyses by quantitative reverse transcription polymerase chain reaction (qRT-PCR, performed by Quintiles/Expression Analysis, Durham, NC)89. Standard TaqManTM Assays (Applied Biosystems/ThermoFisher Scientific, Foster City, CA) were used to assess the expression of 93 genes selected based on their selectivity and sensitivity to important hepatic receptors known to be modulated by environmental chemicals; importance in human hepatocyte functionality; and hepatotoxicity. […]

Chain of Caspase-3 (Homo sapiens) (P42574 whole entry, looked up): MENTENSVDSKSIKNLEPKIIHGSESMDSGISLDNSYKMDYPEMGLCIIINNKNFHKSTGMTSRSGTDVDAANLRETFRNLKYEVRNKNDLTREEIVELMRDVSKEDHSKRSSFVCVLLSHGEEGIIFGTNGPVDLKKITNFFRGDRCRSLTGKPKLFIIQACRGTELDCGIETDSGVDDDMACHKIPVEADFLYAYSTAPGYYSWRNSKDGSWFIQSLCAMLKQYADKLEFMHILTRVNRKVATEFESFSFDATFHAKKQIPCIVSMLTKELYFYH

outcome, inactive:
CCCCC(CC)C(=O)O (stereo unspecified), CC(=O)Nc1ccc(O)cc1, CCCCC=O, CN(C)CCOC(c1ccccc1)c1ccccc1, O=C(CCCN1CCC(O)(c2ccc(Cl)cc2)CC1)c1ccc(F)cc1, CCCCCCCCCCCCCCC, CN(Cc1cnc2nc(N)nc(N)c2n1)c1ccc(C(=O)N[C@@H](CCC(=O)O)C(=O)O)cc1, O=C(c1ccccc1)c1ccccc1, OCC(CO)(CBr)CBr, CS(=O)(=O)c1ccc([C@@H](CC2CCCC2)C(=O)Nc2cnccn2)cc1Cl, CCCCCCCCCCCCOS(=O)(=O)O, O=C1NS(=O)(=O)c2ccccc21, Cc1[nH]nc2c1N=C(c1ccccc1Cl)c1cc([N+](=O)[O-])ccc1N2, CCCCc1oc2ccccc2c1C(=O)c1cc(I)c(OCCN(CC)CC)c(I)c1, CCC(C)c1ccccc1O (stereo unspecified)

AC50, active:
N=C(N)c1ccc(OCCCCCOc2ccc(C(=N)N)cc2)cc1 69.8 µM
